Relative growth data for 44 molecules are collected here from PubChem BioAssay AID720641 (ICCB-Longwood Screening Facility, Harvard Medical School, 2013).

SMILES strings stand for the structures. Where “and” joins values, the source holds several entries; their conditions need not be identical. Equal entries are not always repeated. About 900 (0.53%) of roughly 170,000 compounds were called active.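 Rule for the calls: active = relative growth at most 50% at the other temperature and 20+ points below 30 °C, or under 10% at both; inactive = the rest, inconclusive results apart.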 The full list was thinned out, with actives kept by preference.

The assay in a line: S. aureus growth inhibition at 42 and 30 °C, primary screen, LtaS inhibitor project, RN4220, two temperatures (AID 720641). As to conditions: OD600, 20 h, 42 °C, stronger effect = lower value.

On to `Cc1cccc(C)c1Nc1c(-c2ccccc2O)nc2ncccn12`, for which the relative growth was 99.7% (inactive). Where the note is “measured here: growth at 30 °C”, the relative growth worked out at 86.4%.
Turning to `O=S(=O)(Cc1ccccc1)CC(O)COc1ccc(OC(F)(F)F)cc1` (stereo not drawn), the relative growth is 102% (inactive). Under “measured here: growth at 30 °C”, the relative growth was found to be 85%.
The corresponding values for `Cc1ccc2nc(CN3CCc4sccc4C3c3cccs3)cn2c1` (stereo not drawn) are 0.12% (active) and -0.28%.
The corresponding values for `Sc1ccc2ccccc2c1` are 82.2% (inactive) and 91%.
Take `CN(C(=O)c1cccnc1Cl)C1CCS(=O)(=O)C1` (stereo not drawn): the relative growth was 115% (inactive). Further, the relative growth (measured here: growth at 30 °C) was 88.3%.
In the case of `Nc1cc(C(F)(F)F)ccc1-n1cccn1`, the relative growth was 92.8% (inactive). Further, the relative growth (measured here: growth at 30 °C) was 95.4%.
As for `NC(=O)C1CCN(C(=O)CSc2ccc3ccccc3c2)CC1`, the relative growth was 84.3% (inactive). Further, under “measured here: growth at 30 °C”, the relative growth came out at 94.8%.
For `CCC(C)NC(=O)Cn1nc(-c2ccccc2)c2cc(Cl)ccc21` (stereo not drawn), in that order: 105% (inactive) and 86.8%.
For `Cc1ccccc1-c1nc(CS(=O)(=O)CC(=O)NC(C)c2ccccc2)c(C)o1` (stereo not drawn), in that order: 101% (inactive) and 105%.
In the case of `Oc1ccc(SSc2ccc(O)cc2)cc1`, the relative growth is 3.56% (active). In addition, the relative growth (measured here: growth at 30 °C) is 3.94%.
As to `CC1(C)S[C@@H]2[C@H](N=CN3CCCCCC3)C(=O)N2[C@H]1C(=O)O`, the relative growth was 93.7% (inactive). For the same molecule, the relative growth (measured here: growth at 30 °C) amounted to 82.3%.
For `CCCCNC(=O)c1cc(-c2ccc(Cl)c(Cl)c2)on1`, in that order: 100% (inactive) and 88%.
For `CS(=O)(=O)c1ccc(-c2nnc(NC(=O)c3ccc4c(c3)OCCO4)o2)cc1`, in that order: 84.8% (inactive) and 85.3%.
On to `C1=CCC(/C=N/Nc2nc3ccccc3o2)CC1` (stereo not drawn), for which the relative growth was 82% (inactive). Also, the relative growth (measured here: growth at 30 °C) came to 84.9%.
For `CCOC(=O)N1CCC(N(CCOC)C(=S)Nc2ccccc2F)CC1`, the relative growth is 83.6% (inactive). Further, the relative growth (measured here: growth at 30 °C) worked out at 74.7%.
`N#Cc1c(-c2ccco2)cc(C2CC2)nc1SCC(=O)c1ccc(Br)cc1`: the relative growth is 82.6% (inactive). Also, the relative growth (measured here: growth at 30 °C) was found to be 76.7%.
In the case of `Cc1c(/C=C/C(=O)Oc2ccc(C#N)cc2)sc2ccccc12`, the relative growth was 110% (inactive). Moreover, the relative growth (measured here: growth at 30 °C) turned out to be 87.3%.
Turning to `COc1cc(/C=C/C(=O)OCC(N)=O)ccc1OCC#N`, the relative growth was 46.3% (active). Further, the relative growth (measured here: growth at 30 °C) was 78.8%.
For the molecule `C=CCn1c(SCC(=O)Nc2sc(C(=O)OC)c(C)c2C(=O)OC)nc2ccccc21`, the relative growth is 103% (inactive). Moreover, the relative growth (measured here: growth at 30 °C) stood at 90.4%.
For `Clc1ccc(C(Cn2ccnc2)OCc2ccsc2Cl)c(Cl)c1` (stereo not drawn), the relative growth was -0.03% (active) and -0.62% (active). Further, for the setting “measured here: growth at 30 °C”, the relative growth was 0.13% and 0.06%.
Regarding `Cc1cccc(OC(=O)Nc2ccccc2)c1`, the relative growth is 102% (inactive). Also, the relative growth (measured here: growth at 30 °C) came to 91.2%.
On to `COc1cccc(OCCCN2CCNCC2)c1`, for which the relative growth is 107% (inactive). For the same molecule, the relative growth (measured here: growth at 30 °C) was 91%.
Take `CC(NC(=O)Nc1ccccc1)c1ccccc1` (stereo not drawn): the relative growth was 76.7% (inactive). Also, the relative growth (measured here: growth at 30 °C) was 91.3%.
Consider `O=C(N/C=C/c1ccsc1)Nc1cc(C(F)(F)F)cc(C(F)(F)F)c1`, for which the relative growth is -2.07% (active). The relative growth (measured here: growth at 30 °C) was determined as -0.58%.
For `N#C/C(=C\c1ccc(-c2ccc(S(=O)(=O)N3CCOCC3)cc2)o1)S(=O)(=O)c1ccc(Br)cc1`, in that order: 87.4% (inactive) and 90.9%.
The corresponding values for `COc1ccccc1CNC(=O)CNC1CCCCC1` are 96.2% (inactive) and 90%.
Consider `CC1CCCCN1S(=O)(=O)c1ccc(I)cc1` (stereo not drawn), for which the relative growth is 103% (inactive). Where the note is “measured here: growth at 30 °C”, the relative growth was found to be 105%.
The corresponding values for `CC(Oc1ccccc1)C(=O)N[C@@H]1C(=O)N2[C@@H]1SC(C)(C)[C@@H]2C(=O)O` (stereo partly drawn) are -1.13% (active) and -0.8%.
The corresponding values for `COc1cccc2c1OCc1sc3[nH]c(=S)[nH]c(=O)c3c1-2` are 50.5% (inactive) and 32.4%.
On to `O=S(=O)(Nc1ccc2cn[nH]c2c1)c1ccccc1`, for which the relative growth was 105% (inactive). In addition, for the setting “measured here: growth at 30 °C”, the relative growth was found to be 98.5%.
For the molecule `Cc1c(C(=O)NC2CCCC2)oc2ccc(S(=O)(=O)N(C)C3CCCCC3)cc12`, the relative growth is 142% (inactive). For the same molecule, under “measured here: growth at 30 °C”, the relative growth is 89.2%.
Take `O=C(Nc1cccc(Cl)c1)Nc1ccccn1`: the relative growth is 61.4% (inactive). The relative growth (measured here: growth at 30 °C) was 70%.
On to `Cc1cccn2c(=O)cc(CN3CCC(C(=O)N4CCOCC4)CC3)nc12`, for which the relative growth is 98.4% (inactive). For the same molecule, the relative growth (measured here: growth at 30 °C) worked out at 88.3%.
In the case of `CSc1n[nH]c(-c2ccco2)n1`, the relative growth was 101% (inactive). For the same molecule, the relative growth (measured here: growth at 30 °C) came out at 107%.
For the molecule `C/C=C/c1ccc(OCC(=O)OC(C)C(N)=O)c(OC)c1` (stereo not drawn), the relative growth is 71.1% (inactive). Moreover, the relative growth (measured here: growth at 30 °C) came to 88.7%.
For `CN1CCN(c2nc(C34CC5CC(CC(C5)C3)C4)cs2)CC1`, in that order: -0.89% (active) and -0.63%.
For the molecule `O=C(Nc1nnc(C2CC2)s1)c1cc(Cl)sc1Cl`, the relative growth is 77.4% (inactive). Moreover, the relative growth (measured here: growth at 30 °C) was 68.7%.
As for `O=C(COC(=O)c1n[nH]c2ccccc12)Nc1ccc(N2CCOCC2)cc1`, the relative growth was 104% (inactive). For the same molecule, for the setting “measured here: growth at 30 °C”, the relative growth is 96.3%.
On to `N#Cc1ccc(OCC(=O)N=Nc2[nH]c(N)c3ccccc23)cc1`, for which the relative growth was 104% (inactive). Also, the relative growth (measured here: growth at 30 °C) was determined as 101%.
As for `O=C(Sc1cccs1)c1csc(C2COc3ccccc3O2)n1` (stereo not drawn), the relative growth is 0.36% (active). Moreover, the relative growth (measured here: growth at 30 °C) was -0.46%.
With `CCCCc1c(COC)nc(-c2ccc(Cl)cc2)[nH]c1=O`, the relative growth was 122% (inactive). Moreover, under “measured here: growth at 30 °C”, the relative growth was 53%.
As for `CCOC(=O)Nc1nc2c(ccc3ccccc32)s1`, the relative growth was 92.4% (inactive). Under “measured here: growth at 30 °C”, the relative growth turned out to be 91.2%.
The corresponding values for `COC(=O)c1ccc(C)c(NS(=O)(=O)c2ccc3c(c2)c(=O)sn3C)c1` are 0.12% (active) and 0.2%.
As for `CCNS(=O)(=O)c1ccc(NC(=O)Nc2cccc(C(F)(F)F)c2)cc1`, the relative growth is 98.8% (inactive). The relative growth (measured here: growth at 30 °C) stood at 83.1%.
